# Reference: PubChem BioAssay AID1159580 (chemical genetic matrix, 2015)
# In all, about 5,500 compounds went through this assay and about 2,000 (36%) were called active. About 18% were inconclusive and are not listed. This is one part of the list. Values without a mark were called inactive. Rule as the data show it: active = normalized growth mostly below about 0.91 (no sharp cut-off); inconclusive = no clear call, values can overlap the other calls; inactive = mostly above about 0.92.
# Experiment: chemical genetic growth profiling, strain panel (AID 1159580);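 also: tested at 20 µM; growth read once vehicle control cultures reached saturation at 30 °C; 1 = growth at the plate median or of vehicle wells; lower values mean less growth of the strain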
# Conditions: growth OD
# [1] = S. cerevisiae deletion strains, locus YAL013W, strain DEP1, active compounds read low
# [2] = S. cerevisiae deletion strains, locus YBR229C, strain ROT2, active compounds read low
# [3] = S. cerevisiae deletion strains, locus YDL101C, strain DUN1, active compounds read low
# [4] = S. cerevisiae deletion strains, locus YDR150W, strain NUM1, active compounds read low
# [5] = S. cerevisiae deletion strains, locus YEL061C, strain CIN8, active compounds read low
# [6] = S. cerevisiae deletion strains, locus YGR078C, strain PAC10, active compounds read low
# [7] = S. cerevisiae deletion strains, locus YHR030C, strain SLT2, active compounds read low
# [8] = S. cerevisiae deletion strains, locus YHR087W, strain rtc3, active compounds read low
# [9] = S. cerevisiae deletion strains, locus YJR043C, strain POL32, active compounds read low
# [10] = S. cerevisiae deletion strains, locus YJR075W, strain HOC1, active compounds read low
# [11] = S. cerevisiae deletion strains, locus YKL190W, strain CNB1, active compounds read low
# [12] = S. cerevisiae deletion strains, locus YLR039C, strain RIC1, active compounds read low
# [13] = S. cerevisiae deletion strains, locus YLR058C, strain SHM2 (second series), active compounds read low
# [14] = S. cerevisiae deletion strains, locus YLR085C, strain ARP6, active compounds read low
# [15] = S. cerevisiae deletion strains, locus YLR262C, strain YPT6, active compounds read low
# [16] = S. cerevisiae deletion strains, locus YML094W, strain GIM5, active compounds read low
# [17] = S. cerevisiae deletion strains, locus YMR219W, strain ESC1, active compounds read low
# [18] = S. cerevisiae deletion strains, locus YMR263W, strain SAP30, active compounds read low
# [19] = S. cerevisiae deletion strains, locus YNL153C, strain GIM3, active compounds read low
# [20] = S. cerevisiae deletion strains, locus YNL298W, strain CLA4 (second series), active compounds read low
# [21] = S. cerevisiae deletion strains, locus YNL322C, strain KRE1, active compounds read low
# [22] = S. cerevisiae deletion strains, locus YNR030W, strain Alg12, active compounds read low
# [23] = S. cerevisiae deletion strains, locus YPL055C, strain LGE1, active compounds read low
# [24] = S. cerevisiae deletion strains, locus YPL241C, strain CIN2, active compounds read low
# [25] = S. cerevisiae deletion strains, locus YPR135W, strain CTF4, active compounds read low
structure (smiles),measurement,setting,value
CC(=O)NN(C)c1ccc(C(F)(F)F)cc1[N+](=O)[O-],normalized growth,[1],1.01
same,normalized growth,[2],1.01
same,normalized growth,[3],1
same,normalized growth,[4],0.991
same,normalized growth,[5],1.02
same,normalized growth,[6],1
same,normalized growth,[7],1.11
same,normalized growth,[8],1.01
same,normalized growth,"S. cerevisiae deletion strains, locus YJL187C, strain SWE1, active compounds read low",1.02
same,normalized growth,[9],1.01
same,normalized growth,[10],1
same,normalized growth,[11],1.01
same,normalized growth,[12],1
same,normalized growth,[13],1.01
same,normalized growth,[14],1.04
same,normalized growth,[15],0.986
same,normalized growth,[16],1.02
same,normalized growth,[17],1.01
same,normalized growth,[18],1.01
same,normalized growth,[19],1.01
same,normalized growth,[20],1.01
same,normalized growth,[21],1.01
same,normalized growth,[22],1.02
same,normalized growth,[23],0.989
same,normalized growth,[24],1.02
same,normalized growth,[25],1.07
NNC(=S)Nc1ccc(C(F)(F)F)cc1,normalized growth,[1],0.918 (active)
same,normalized growth,[2],0.895 (active)
same,normalized growth,"S. cerevisiae deletion strains, locus YCL061C, strain MRC1, active compounds read low",0.872 (active)
same,normalized growth,[3],0.982
same,normalized growth,[4],0.899
same,normalized growth,[5],0.796 (active)
same,normalized growth,[6],0.867 (active)
same,normalized growth,[7],0.331 (active)
same,normalized growth,[8],0.899 (active)
same,normalized growth,[9],0.972
same,normalized growth,[10],0.961
same,normalized growth,[11],0.715 (active)
same,normalized growth,[12],0.847
same,normalized growth,[13],0.968
same,normalized growth,[14],0.254 (active)
same,normalized growth,[15],0.962
same,normalized growth,[16],0.703 (active)
same,normalized growth,[17],0.985
same,normalized growth,[18],0.937
same,normalized growth,[19],0.912 (active)
same,normalized growth,[20],0.378 (active)
same,normalized growth,[21],0.999
same,normalized growth,[22],0.522 (active)
same,normalized growth,[23],0.735 (active)
same,normalized growth,[24],0.661 (active)
same,normalized growth,[25],0.513 (active)
same,normalized growth,"S. cerevisiae strains, strain wild type, active compounds read low",0.756 (active)
FC(F)(F)c1ccc(NC(=S)Nc2ccc(C(F)(F)F)cc2Cl)c(Cl)c1,normalized growth,"S. cerevisiae deletion strains, locus YAR019C, strain CDC15, active compounds read low",0.964
same,normalized growth,"S. cerevisiae deletion strains, locus YBL105C, strain PKC1, active compounds read low",0.969
same,normalized growth,"S. cerevisiae deletion strains, locus YBR135W, strain CKS1, active compounds read low",0.955
same,normalized growth,"S. cerevisiae deletion strains, locus YBR136W, strain MEC1, active compounds read low",0.969
same,normalized growth,"S. cerevisiae deletion strains, locus YBR160W, strain CDC28, active compounds read low",0.948
same,normalized growth,"S. cerevisiae deletion strains, locus YDL017W, strain CDC7, active compounds read low",0.965
same,normalized growth,"S. cerevisiae deletion strains, locus YDL028C, strain MPS1, active compounds read low",0.952
same,normalized growth,[3],0.993
same,normalized growth,"S. cerevisiae deletion strains, locus YDL108W, strain KIN28, active compounds read low",0.946
same,normalized growth,"S. cerevisiae deletion strains, locus YDL132W, strain cdc53, active compounds read low",0.949
same,normalized growth,"S. cerevisiae deletion strains, locus YDL214C, strain PRR2, active compounds read low",0.921
same,normalized growth,"S. cerevisiae deletion strains, locus YDR052C, strain DBF4, active compounds read low",0.979
same,normalized growth,"S. cerevisiae deletion strains, locus YDR054C, strain cdc34, active compounds read low",0.976
same,normalized growth,"S. cerevisiae deletion strains, locus YDR226W, strain ADK1, active compounds read low",0.936
same,normalized growth,"S. cerevisiae deletion strains, locus YDR477W, strain SNF1, active compounds read low",0.938
same,normalized growth,"S. cerevisiae deletion strains, locus YER123W, strain YCK3, active compounds read low",0.902
same,normalized growth,"S. cerevisiae deletion strains, locus YER133W, strain GLC7, active compounds read low",0.933
same,normalized growth,"S. cerevisiae deletion strains, locus YFL009W, strain cdc4, active compounds read low",0.921
same,normalized growth,"S. cerevisiae deletion strains, locus YFL029C, strain CAK1, active compounds read low",0.968
same,normalized growth,"S. cerevisiae deletion strains, locus YFR003C, strain YPI1, active compounds read low",0.955
same,normalized growth,"S. cerevisiae deletion strains, locus YFR019W, strain FAB1, active compounds read low",0.932
same,normalized growth,"S. cerevisiae deletion strains, locus YFR028C, strain CDC14, active compounds read low",0.953
same,normalized growth,"S. cerevisiae deletion strains, locus YGR040W, strain KSS1, active compounds read low",0.929
same,normalized growth,"S. cerevisiae deletion strains, locus YGR052W, strain FMP48, active compounds read low",0.937
same,normalized growth,"S. cerevisiae deletion strains, locus YGR092W, strain DBF2, active compounds read low",0.911
same,normalized growth,[7],0.83 (active)
same,normalized growth,"S. cerevisiae deletion strains, locus YHR079C, strain IRE1, active compounds read low",0.948
same,normalized growth,"S. cerevisiae deletion strains, locus YHR082C, strain KSP1, active compounds read low",0.926
same,normalized growth,"S. cerevisiae deletion strains, locus YHR205W, strain SCH9, active compounds read low",0.919
same,normalized growth,"S. cerevisiae deletion strains, locus YIL147C, strain SLN1, active compounds read low",0.962
same,normalized growth,"S. cerevisiae deletion strains, locus YJL095W, strain BCK1, active compounds read low",0.919
same,normalized growth,"S. cerevisiae deletion strains, locus YJL128C, strain PBS2, active compounds read low",0.956
same,normalized growth,"S. cerevisiae deletion strains, locus YJL157C, strain FAR1, active compounds read low",0.928
same,normalized growth,"S. cerevisiae deletion strains, locus YJR016C, strain ILV3, active compounds read low",0.966
same,normalized growth,"S. cerevisiae deletion strains, locus YJR066W, strain TOR1 (second series), active compounds read low",0.95
same,normalized growth,"S. cerevisiae deletion strains, locus YJR066W, strain TOR1, active compounds read low",0.886
same,normalized growth,"S. cerevisiae deletion strains, locus YKL048C, strain ELM1, active compounds read low",0.946
same,normalized growth,"S. cerevisiae deletion strains, locus YKL067W, strain YNK1, active compounds read low",0.907
same,normalized growth,"S. cerevisiae deletion strains, locus YKL101W, strain HSL1, active compounds read low",0.898
same,normalized growth,"S. cerevisiae deletion strains, locus YKL193C, strain SDS22, active compounds read low",0.954
same,normalized growth,"S. cerevisiae deletion strains, locus YKL203C, strain TOR2, active compounds read low",1.03
same,normalized growth,"S. cerevisiae deletion strains, locus YLR113W, strain HOG1, active compounds read low",0.836 (active)
same,normalized growth,"S. cerevisiae deletion strains, locus YLR133W, strain CKI1, active compounds read low",0.923
same,normalized growth,"S. cerevisiae deletion strains, locus YLR403W, strain SFP1, active compounds read low",0.949
same,normalized growth,"S. cerevisiae deletion strains, locus YML070W, strain DAK1, active compounds read low",0.902
same,normalized growth,"S. cerevisiae deletion strains, locus YMR001C, strain CDC5, active compounds read low",0.961
same,normalized growth,"S. cerevisiae deletion strains, locus YMR205C, strain PFK2 (second series), active compounds read low",0.929
same,normalized growth,"S. cerevisiae deletion strains, locus YMR277W, strain FCP1, active compounds read low",0.944
same,normalized growth,"S. cerevisiae deletion strains, locus YNL006W, strain LST8, active compounds read low",0.961
same,normalized growth,"S. cerevisiae deletion strains, locus YNL020C, strain ARK1, active compounds read low",0.887
same,normalized growth,"S. cerevisiae deletion strains, locus YNL161W, strain CBK1, active compounds read low",0.967
same,normalized growth,"S. cerevisiae deletion strains, locus YNL183C, strain NPR1, active compounds read low",0.929
same,normalized growth,"S. cerevisiae deletion strains, locus YNL207W, strain RIO2, active compounds read low",0.948
same,normalized growth,"S. cerevisiae deletion strains, locus YNL222W, strain SSU72, active compounds read low",0.95
same,normalized growth,"S. cerevisiae deletion strains, locus YNL307C, strain MCK1 (second series), active compounds read low",0.888
same,normalized growth,"S. cerevisiae deletion strains, locus YOL078W, strain AVO1, active compounds read low",0.955
same,normalized growth,"S. cerevisiae deletion strains, locus YOL136C, strain PFK27, active compounds read low",0.908
same,normalized growth,"S. cerevisiae deletion strains, locus YOR061W, strain CKA2, active compounds read low",0.911
same,normalized growth,"S. cerevisiae deletion strains, locus YOR119C, strain RIO1, active compounds read low",0.954
same,normalized growth,"S. cerevisiae deletion strains, locus YOR231W, strain MKK1, active compounds read low",0.92
same,normalized growth,"S. cerevisiae deletion strains, locus YOR329C, strain SCD5, active compounds read low",0.971
same,normalized growth,"S. cerevisiae deletion strains, locus YPL031C, strain PHO85, active compounds read low",0.945
same,normalized growth,"S. cerevisiae deletion strains, locus YPL153C, strain RAD53, active compounds read low",0.927
same,normalized growth,"S. cerevisiae deletion strains, locus YPL204W, strain HRR25, active compounds read low",0.916
same,normalized growth,"S. cerevisiae deletion strains, locus YPL209C, strain IPL1, active compounds read low",0.972
same,normalized growth,"S. cerevisiae deletion strains, locus YPL256C, strain CLN2, active compounds read low",0.929
same,normalized growth,"S. cerevisiae deletion strains, locus YPR025C, strain CCL1, active compounds read low",0.966
same,normalized growth,"S. cerevisiae deletion strains, locus YPR106W, strain ISR1, active compounds read low",0.956
same,normalized growth,"S. cerevisiae deletion strains, locus YPR111W, strain DBF20, active compounds read low",0.929
same,normalized growth,"S. cerevisiae deletion strains, strain NNK1, active compounds read low",0.959
same,normalized growth,"S. cerevisiae deletion strains, strain TSCII, active compounds read low",0.97
